Source: PubChem (National Center for Advancing Translational Sciences (NCATS))
Only some compounds are listed: those with a hit (about 19% of all), similar ones and a draw of the others.
TDP1 cell noCPT = qHTS for Inhibitors of human tyrosyl-DNA phosphodiesterase 1 (TDP1): qHTS in cells in absence of CPT; DT40 Tdp1-/- hTDP1 cells, no CPT, ATP luminescence, 48 h; 15% of 420,000 active; Potency, µM (doses to about 46.2 µM), inactives show top-dose activity change, negative = growth inhibition, usual class: inhibitors; AID 686978, 2013; further: potency means the concentration at half of the fitted maximal effect; nearly all actives have a fitted effect of over 55% in size
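Seeded 400 DT40-hTDP1 cells/well (vehicle DMSO, no 20 nM CPT); pinned compounds; ≥48 hr at 37 °C; CellTiter-Glo luminescence as viability measure.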
HT1080 IDH1KD tx = qHTS for induction of synthetic lethality in tumor cells producing 2HG: qHTS for the HT-1080-IDH1KD cell line; HT-1080 IDH1 knockdown viability, ATP luminescence, 48 h; Potency, µM (top dose mostly 46.1 µM), for inactives: top-dose activity, negative = toxicity, actives largely listed as cytotoxic; 2% of 360,000 active; AID 686971, 2013;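 further: potency means the concentration at half of the fitted maximal effect; 0% = DMSO wells and -100% = cell-free medium wells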
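Cytotoxicity counter-line: IDH1KD HT-1080, 48 h, CellTiter-Glo. Curves classed by r2, magnitude and activity.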
IL1B secr inh = qHTS for Inhibitors of Inflammasome Signaling: IL-1-beta AlphaLISA Primary Screen; THP-1 LPS/ATP IL-1B secretion, AlphaLISA, 16 h; active compounds read low; activity change, % at 57.5 µM; 4.7% of 360,000 active; in the data active means activity change below about -50%; inconclusive means mostly about -30% to -49%
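THP-1 cells pretreated 1 hr with compounds (up to 57.5 uM final), then stimulated with LPS (250 ng/mL final) plus ATP (1.25 mM final); secreted IL-1B measured by AlphaLISA after 16 hr, decreased signal indicating inhibition.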
HT1080-NT tox = qHTS for induction of synthetic lethality in tumor cells producing 2HG: qHTS for the HT-1080-NT fibrosarcoma cell line; HT-1080-NT fibrosarcoma viability, CellTiter-Glo ATP luminescence, 48 h; Potency, µM (highest dose often 46.1 µM), inactives show at the top dose activity, negative = less viability, most hits filed as cytotoxic; 1.6% of 360,000 active; AID 686970, 2013;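 further: NT is the 2HG producing partner of a matched IDH1 knockdown line; potency means the concentration at half of the fitted maximal effect; 0% = DMSO-treated cells and -100% = media-only wells without cells; nearly all actives have a fitted effect of over 55% in size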
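Viability by CellTiter-Glo luminescence after 48 h compound exposure at 37C of HT-1080-NT cells (750/well, RPMI, 5% FBS). % activity scaled between DMSO wells and medium-only wells, then curve-fitted and categorized by curve class.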
DT40 TDP1 CPT = qHTS for Inhibitors of human tyrosyl-DNA phosphodiesterase 1 (TDP1): qHTS in cells in presence of CPT; chicken DT40 Tdp1-/-;hTDP1 cells + 20 nM CPT, ATP luminescence, 48 h; 12% of 420,000 active; Potency, µM (series often up to 46.2 µM), without a hit: at the top dose activity change, negative = growth inhibition, most hits filed as inhibitors; further: potency means the concentration at half of the fitted maximal effect; nearly all actives have a fitted effect of over 55% in size
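Chicken DT40 Tdp1-/- cells stably complemented with human TDP1 were seeded at 400 cells/well in medium containing 20 nM camptothecin, exposed to pin-transferred compounds, and grown at 37 °C for at least 48 hr. Viability was read as ATP luminescence.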
* marks the source's active call; other numbers are inactive results; i = inactive; ? = inconclusive; nt = no result given; [ ] = dose if it differs, or a comment. Unless noted, the call rests on the fitted dose curve; in most records, active means well fitted curve in the direction sought with a large enough effect; inconclusive means small, poorly fitted or top-dose-only effect, or another doubt; inactive means no such curve, though single readings can be large; an effect the other way counts as inactive or inconclusive. Unless noted, on the % scale 0 is the no-effect control and ±100 the full control effect.

SMILES	TDP1 cell noCPT	HT1080 IDH1KD tx	IL1B secr inh	HT1080-NT tox	DT40 TDP1 CPT
CCOC(=O)C1CCN(C(=O)/C=C/c2ccc(S(=O)(=O)N3CCOCC3)cc2)CC1	?	-10%	-2	-9%	-28%
O=C(CNc1cc([N+](=O)[O-])ccc1NCCO)Nc1cccc(S(=O)(=O)N2CCCCC2)c1	?	-1%	-21	-4%	?
CCN(CC)S(=O)(=O)c1ccc(N2CCOCC2)c(NC(=O)c2cc3ccccc3oc2=O)c1	16µM*	-11%	-11	-10%	?
CCCn1c(CCC(=O)Nc2cc(OC)cc(OC)c2)nc2cccnc21	23µM*	nt	nt	nt	?
COc1ccc(-c2csc3ncnc(N4CCN(c5ccc(OC)cc5)CC4)c23)cc1	13µM*	-1%	58	-27%	23µM*
Cc1c(Cc2ccc3c(c2)OCO3)sc(NC(=O)c2ccc3ccccc3c2)c1C(N)=O	?	-1%	14	11%	?
Cc1cccc(C)c1NC(=O)CN1CCN(C(=O)c2cc(C3CC3)nn2-c2ccccc2)CC1	?	-4%	-14	2%	-25%
CCC(C)(C)c1ccc(OCCCC[n+]2cccc(C)c2)c(C(C)(C)CC)c1	0.92µM*	4.1µM*	-180*	6.5µM*	0.58µM*
COc1ccc(OC)c(/C=N\Nc2nccs2)c1	?	-19%	5	-26%	?
CCN1CCN(c2ncc(C(=O)Nc3ccccc3C(=O)OC)c3ccccc23)CC1	16µM*	?	?	21µM*	23µM*
O=C(NCCCN1CCCC1)c1cc(Sc2ccc(F)cc2)nc2ccccc12	-21%	26µM*	-52*	21µM*	-21%
COc1cc(OC)c(NC(=O)Nc2nnc(N(C)C3CCCCC3)s2)cc1Cl	8.2µM*	nt	nt	nt	21µM*
COc1cc2nc(C3CCC3)n(NC(=O)c3ccco3)c(=O)c2cc1OC	3%	2%	-57*	8%	1%
O=C(Cc1cccs1)N1CCCC(c2nc3c(nnn3Cc3ccc(F)cc3)c(=O)[nH]2)C1 (centres undefined)	1%	-7%	0	3%[9.24 µM]	-25%
Cc1ccc(C(=O)CSc2nnc(CNc3ccc(C)cc3C)n2Cc2ccco2)cc1	?	?	-3	?	21µM*
COc1ccc(C(Cl)=C(C=O)c2ccc(OC)c(OC)c2)cc1OC	?	-19%	?	2%	?
Cc1onc(-c2ccccc2)c1C(=O)N1CCN(S(=O)(=O)c2ccccc2Br)CC1	15µM*	7%	37	0%	?
Cc1ncc2c(c1CNC(=O)c1ccc3c(c1)OCO3)CCN(C(=O)c1ccoc1)C2	-13%	nt	nt	nt	2%[9.04 µM]
CC(C(=O)NCCC1=CCCCC1)c1ccc([N+](=O)[O-])cc1 (centres undefined)	16µM*	-2%	4	-5%	?
Cc1cccc(C)c1NC(=O)N1CCC(C(N)=O)(N2CCCCC2)CC1	2%	nt	nt	nt	-1%
COCCNC(=O)c1ccc(Cl)c(S(=O)(=O)Nc2cccc(C)c2C)c1	3%	-7%	-12	0%	-1%
COc1cc(/C=N/NC(=O)c2c(-c3c(Cl)cccc3Cl)noc2C)ccc1OCC(N)=O	-12%	-3%	87	0%	-1%
O=C(N/N=C/c1cccc(OC(=O)c2ccco2)c1)c1ccc(F)cc1	-11%	16%	-5	23%	6%
CCOc1ccc2[nH]c3ncccc3c(=O)c2c1	?	-13%	-60*	-16%	4%
COc1cc([N+](=O)[O-])cc(/C=N/NC(=O)C(C)Nc2cccc3ccccc23)c1O (centres undefined)	?	18µM*	55	?	16µM*
SMILES	TDP1 cell noCPT	HT1080 IDH1KD tx	IL1B secr inh	HT1080-NT tox	DT40 TDP1 CPT
CCOc1ccc2c(c1)C(C)=CC(C)(C)N2C(=O)Nc1ccccc1	26µM*	-1%	-8	0%	5.8µM*
CC(C)C[C@H]1CNC(=S)N1C[C@H]1CCCN1C[C@H](Cc1ccc(O)cc1)N1C[C@H](CC(C)C)N(CC2CCCCCC2)C1=S	21µM*	?	?	?	16µM*
Cc1cccc(C)c1Nc1c(-c2ccc(N3CCOCC3)cc2)nc2cnccn12	18µM*	-14%	3	-8%	?
Cc1cccc(N2CCN(C(=O)c3cccc(N4C(=O)C5CC=CC(C)C5C4=O)c3)CC2)c1C (centres undefined)	23µM*	-14%	-13	1%	?
COc1ccc(-c2nnc(SCC(=O)N3CCCC3)o2)c(OC)c1	-18%	3%	2	24%	?
COc1ccc(CC(=O)N/N=C(\C)CC(=O)NCc2ccco2)cc1OC	2%	-1%	-4	1%	4%
Cc1ccc(CCNC(=O)c2cc3sccc3n2Cc2ccc(C)cc2)cc1	?	nt	nt	nt	-25%
Cc1cc(NC(=O)/C=C/c2ccco2)ccc1NC(=O)c1ccccc1	-26%	20%	-24	17%	-15%
COc1ccc(S(=O)(=O)NCc2ccccn2)cc1NC(=O)c1ccccc1F	2.6µM*	5.8µM*	33	4.6µM*	2.3µM*
COc1ccc(C2C3=C(CCCC3=O)Nc3ccc4ncccc4c32)cc1OC (centres undefined)	12%	-7%	-13	-21%	-1%
CN(C)c1ccc2c(O)cc(=O)n(C)c2c1	16µM*	?	33	6%	15µM*
COc1ccc(Cl)cc1C(=O)NNC(=O)C1COc2ccccc2O1 (centres undefined)	?	0%	38	5%	?
COc1ccc(OCCOCCN2CCN(C)CC2)cc1	-16%	2%	6	1%	-1%
